# Data published in PubChem BioAssay (NCATS).
# Where “and” joins values, the source holds several entries; their conditions need not be identical. Equal entries are not always repeated. Records with an inconclusive call do not appear. Calls of active or inactive are those of the source. Calls follow the shape of the dose curve; as a rule, active = well fitted cell-killing curve with a large enough effect; inconclusive = small, poorly fitted or top-dose-only effect, or effect the other way; inactive = no such curve, though single readings can be large or run the other way.
# Assay: qHTS of pediatric cancer cell lines to identify multiple opportunities for drug repurposing: Confirmatory screen for MG 63 (6-TG R) cells (AID 1347119); also: nearly all actives have a fitted effect of over 55% in size
# Conditions: MG-63 (6-TG resistant) osteosarcoma viability; series mostly up to 45.9 µM; activity change, negative = cytotoxicity: at the top concentration
# Text: Drug repurposing or repositioning has been offered as a strategy for drug development in oncology programs. This approach has special potential for childhood cancers and other rare or orphan diseases, where the expected return on new drug development has been a disincentive to pharmaceuticals.
# In this project we exploit the poly-pharmacology of drugs to discover new indications via phenotypic screening of a panel of 19 well-characterized cell lines derived from solid tumors seen in children and adolescents. The goal is to identify approved drugs with previously unrecognized anticancer properties that has the potential to reveal new mechanisms and biological processes involved in carcinogenesis or drug resistance. We employed a titration-based paradigm (quantitative high-throughput screening or qHTS), where all compounds were tested at multiple concentrations for their effect on cell viability. Concentration-response curves (CRCs) were derived directly from the primary screen, and both potency and efficacy values were used to identify compounds with robust bioactivity profiles. We screened the NIH Chemical Genomics Center (NCGC) Pharmaceutical Collection (NPC) and Mechanism Interrogation Plate (MIPE) small molecule collections of approved and investigational compounds against these cell lines; and measured metabolically active cells after 48 hours of compound treatment as a proxy for cell viability.
# Assay Submitter: Nathalia J. Martinez, National Center for Advancing Translational Sciences, National Institutes of Health, Rockville, MD, USA; email: natalia.martinez@nih.gov
# [1] Shen, M et al. Quantitative high-throughput phenotypic screening of pediatric cancer cell lines identifies multiple opportunities for drug repurposing. Oncotarget 2017 Dec 19;9(4):4758-4772. PMID 29435139.
# The cells were obtained from University of North Carolina (UNC), Pediatric Preclinical Testing Program (PPT), and Coriell Institute (CI).
# qHTS cell viability assay:
# Cells were assayed in growth media at a density of 500-1,000 cells/well. Five microliters of cells were dispensed into 1,536-well, white, solid-bottom, TC-treated plates (Greiner Bio One) using a multidrop dispenser and incubated at 37 degrees C, 5% CO2, under a humidified atmosphere for 5 hours. Twenty-three nanoliters of compounds and controls (neutral control DMSO or positive control bortezomib at final concentration of 2.3 µM) were subsequently transferred by Kalypsys pintool. For primary screens, the MIPE collection was tested at 11-point dilutions (final concentrations range from 0.78 nM to 46 µM) and the NPC collection at 8-point dilutions (final concentrations range from 0.59 nM to 46 µM). Compounds tested in follow-up screens were assayed at 11-point dilutions. Cells were incubated for 48 hours, followed by addition of 3 µL of CellTiter-Glo (Promega). After a 15 min incubation at room temperature, samples were analyzed for luminescence intensity using a ViewLux High-throughput CCD imager equipped with clear filters.
# Potency is read from the fitted curve at half-maximal effect.
Structure (SMILES),"activity change, negative = cytotoxicity",Potency
C=C(c1ccc(C(=O)O)cc1)c1cc2c(cc1C)C(C)(C)CCC2(C)C,7.84% (inactive),
CCN(CC)C(=S)SSC(=S)N(CC)CC,-25.9% (inactive),
COc1cc(C(C)=O)ccc1OCCCN1CCC(c2noc3cc(F)ccc23)CC1,-26.7% (inactive),
O=C1c2c(O)cc(O)cc2OC(c2ccc(O)c(O)c2)C1O (configuration not stated),-8.95% (inactive),
O=C(NCC1CCCCN1)c1cc(OCC(F)(F)F)ccc1OCC(F)(F)F (configuration not stated),-3.94% (inactive),
CCc1nc(N)nc(N)c1-c1ccc(Cl)cc1,-6.93% (inactive),
CCCOc1ccc2nc(NC(=O)OC)[nH]c2c1,,1170 nM (active)
C[C@]12CCC(=O)C=C1CC[C@@H]1[C@H]2[C@@H](O)C[C@@]2(C)[C@H]1CC[C@]2(O)C(=O)CO,15.1% (inactive),
Oc1ccc(-c2nc(-c3ccc(F)cc3)c(-c3ccncc3)[nH]2)cc1,,14700 nM (active)
CC(C)C[C@H](NC(=O)[C@H](Cc1ccccc1)NC(=O)c1cnccn1)B(O)O,,20.8 nM (active)
Cc1ccc(NC(=O)c2ccc(CN3CCN(C)CC3)cc2)cc1Nc1nccc(-c2cccnc2)n1,17.7% (inactive),
O=C(CCc1ccc(O)cc1)c1c(O)cc(O)cc1O,9.47% (inactive),
CC(S)C(=O)NCC(=O)O (configuration not stated),-13.4% (inactive),
CCN(CCO)CCCC(C)Nc1ccnc2cc(Cl)ccc12 (configuration not stated),-1.81% (inactive),
Nc1nc(Cl)nc2c1ncn2[C@H]1C[C@H](O)[C@@H](CO)O1,,16500 nM (active)
CN(C)c1ccc2nc3ccc(=[N+](C)C)cc-3sc2c1,,928 nM (active)
c1cnc2cc3c(cc2n1)C1CNCC3C1,-16.9% (inactive),
Nc1ccn([C@@H]2O[C@H](CO)[C@@H](O)C2O)c(=O)n1 (some centres not stated),-8.4% (inactive),
CC1(C)C(=O)N(CCN2CCC(C(=O)c3ccc(F)cc3)CC2)c2ccccc21,-20.9% (inactive),
Cc1ccc(Nc2nccc(N(C)c3ccc4c(C)n(C)nc4c3)n2)cc1S(N)(=O)=O,-19.5% (inactive),
CC[C@]1(O)C[C@H]2CN(CCc3c([nH]c4ccccc34)[C@@](C(=O)OC)(c3cc4c(cc3OC)N(C=O)[C@H]3[C@@](O)(C(=O)OC)[C@H](OC(C)=O)[C@]5(CC)C=CCN6CC[C@]43[C@@H]65)C2)C1,,46.5 nM (active) and 329 nM (active)
CCCCc1ccc2nc(NC(=O)OC)[nH]c2c1,,185 nM (active)
CS(=O)(=O)OCCCCOS(C)(=O)=O,10.4% (inactive),
Cc1cc(C2CCCCC2)n(O)c(=O)c1,,20800 nM (active)
CCN(CC)CCOc1ccc(Nc2ncc3cc(-c4c(Cl)cccc4Cl)c(=O)n(C)c3n2)cc1,,261 nM (active)
CC(=O)O[C@H]1C(=O)[C@@]2(C)C([C@H](OC(=O)c3ccccc3)[C@]3(O)C[C@H](OC(=O)[C@H](O)[C@@H](NC(=O)c4ccccc4)c4ccccc4)C(C)=C1C3(C)C)[C@]1(OC(C)=O)CO[C@@H]1C[C@@H]2O (some centres not stated),,13.1 nM (active)
Nc1ncn([C@H]2C[C@H](O)[C@@H](CO)O2)c(=O)n1,11.4% (inactive),
